Data taken from PubChem BioAssay (Tox21).
Inconclusive results are not listed. Activity calls are given as the source filed them. Unless noted, calls come from the whole dose curve; as a rule, active = well fitted curve in the direction sought with a large enough effect in the repeat runs; inconclusive = weak or mixed curves; inactive = no such curve, though single readings can be large; an effect the other way counts as inactive or inconclusive.

Experiments:
[1] = molecular target: Luciferin 4-monooxygenase (Photinus pyralis) (UniProt P08659); assay: qHTS assay to identify small molecule inhibitors of firefly luciferase (AID 1224835); note: nearly all actives have a fitted effect of over 25% in size; note: potency is the fitted concentration of half-maximal effect
Summary of the method: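 Biochemical qHTS: compounds run as interplate titrations against purified firefly enzyme, with D-luciferin and ATP each at its KM concentration. Light output recorded by CCD imaging.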

[2] = qHTS assay to identify small molecule agonists of the constitutive androstane receptor (CAR) signaling pathway - cell viability counter screen (AID 1224836); note: nearly all actives have a fitted effect of over 45% in size; note: potency is the fitted concentration of half-maximal effect
Summary of the method: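 HepG2-CYP2B6-hCAR, 2500 cells/well, 4 h pre-incubation; cpd 15 conc + PK11195 0.75 uM final; 23 h, 37 C/5% CO2; CellTiter-Fluor, fluorescence.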

[3] = qHTS assay to identify small molecule antagonists of the constitutive androstane receptor (CAR) signaling pathway - cell viability counter screen (AID 1224837); note: nearly all actives have a fitted effect of over 45% in size; note: potency is the fitted concentration of half-maximal effect
Summary of the method: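 In quantitative HTS format, compounds at 15 concentrations were applied to HepG2 cells double-transfected with hCAR and CYP2B6-2.2kb under 50 nM CITCO stimulation; live-cell protease activity was read after 23 hr via CellTiter-Fluor.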

[4] = qHTS assay to identify small molecule antagonists of the estrogen related receptor signaling pathway with the pleiotropic PPARgamma coactivator (PGC) from Tox21 10K library - cell viability counter screen (AID 1224840; active = well fitted cell-killing curve with a large enough effect in the repeat runs, not every such curve was filed as active; note: nearly all actives have a fitted effect of over 40% in size; note: potency is the fitted concentration of half-maximal effect)
Summary of the method: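 Viability counter screen, PGC/ERR cells: 17.5 h compound exposure at 37 C, CellTiter-Fluor fluorescence endpoint.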

[5] = molecular target: Thyrotropin receptor (Homo sapiens) (UniProt P16473); assay: qHTS assay to identify small molecule agonists of the thyroid stimulating hormone receptor (TSHR) signaling pathway (AID 1224843; calls by dose curve; note: nearly all actives have a fitted effect of over 45% in size)
Summary of the method: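 HEK293/TSHR, 800 cells/well; cpd 30 min RT; add cAMP-d2 + anti-cAMP-cryptate, 1 h RT; fluorescence read on plate reader. 15-pt titration, n=3.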

[6] = qHTS assay to identify small molecule agonists of the hypoxia (HIF-1) signaling pathway - cell viability counter screen (AID 1224844; calls by dose curve; note: nearly all actives have a fitted effect of over 50% in size; note: potency is the fitted concentration of half-maximal effect)
Summary of the method: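 Same wells as the HIF-1 reporter screen; ME-180 cells carrying HRE-bla, 17 hr treatment at 37C; CellTiter-Glo luminescence read after 30 min at room temperature.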

[7] = qHTS assay to identify small molecule antagonists of the estrogen related receptor signaling pathway with the pleiotropic PPARgamma coactivator (PGC) from Tox21 10K library (AID 1224841; call rule not given here; note: actives are mostly falling curves and most rising ones were filed inactive; nearly all actives have a fitted effect of over 50% in size; note: potency is the fitted concentration of half-maximal effect)
Summary of the method: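 In the PGC/ERR line, DMSO solutions of test chemicals are pin-delivered to 2,000 cells/well six hours after dispensing. Following eighteen hours' incubation, One-Glo reagent is added and luminescence recorded.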

[8] = qHTS assay to identify small molecule agonists of the estrogen related receptor signaling pathway with the pleiotropic PPARgamma coactivator (PGC) from Tox21 10K library (AID 1224842); note: nearly all actives have a fitted effect of over 15% in size
Summary of the method: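 PGC/ERR reporter cell line, 2,000 cells per well, incubated 6 h at 37 C before 23 nL compound in DMSO was added. After 18 h at 37 C, One-Glo luminescence read following 30 min at room temperature.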

[9] = molecular target: Nuclear receptor subfamily 1 group I member 3 (Homo sapiens) (UniProt Q14994); assay: qHTS assay to identify small molecule antagonists of the constitutive androstane receptor (CAR) signaling pathway (AID 1224838); note: nearly all actives have a fitted effect of over 40% in size; note: potency is the fitted concentration of half-maximal effect
Summary of the method: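 CITCO-stimulated (50 nM final) HepG2 cells stably transfected with hCAR and CYP2B6-2.2kb luciferase were exposed to compounds at 15 concentrations for 24 h at 37 C/5% CO2. A luciferase reagent was added and luminescence recorded after 30 min.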

[10] = molecular target: Nuclear receptor subfamily 1 group I member 3 (Homo sapiens) (UniProt Q14994); assay: qHTS assay to identify small molecule agonists of the constitutive androstane receptor (CAR) signaling pathway (AID 1224839);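 note: HepG2 cells stably carrying human CAR and a CYP2B6 luciferase reporter; series mostly up to about 92 µM; nearly all actives have a fitted effect of over 15% in size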
Summary of the method: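 HepG2-CYP2B6-hCAR cells, 2500/well, 4 h pre-incubation; compounds 15 conc.; PK11195 0.75 uM final; 24 h, 37 C/5% CO2; ONE-Glo luciferase read.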

Measured: Potency

Chain of Nuclear receptor subfamily 1 group I member 3 (Homo sapiens) (Q14994 whole entry, looked up): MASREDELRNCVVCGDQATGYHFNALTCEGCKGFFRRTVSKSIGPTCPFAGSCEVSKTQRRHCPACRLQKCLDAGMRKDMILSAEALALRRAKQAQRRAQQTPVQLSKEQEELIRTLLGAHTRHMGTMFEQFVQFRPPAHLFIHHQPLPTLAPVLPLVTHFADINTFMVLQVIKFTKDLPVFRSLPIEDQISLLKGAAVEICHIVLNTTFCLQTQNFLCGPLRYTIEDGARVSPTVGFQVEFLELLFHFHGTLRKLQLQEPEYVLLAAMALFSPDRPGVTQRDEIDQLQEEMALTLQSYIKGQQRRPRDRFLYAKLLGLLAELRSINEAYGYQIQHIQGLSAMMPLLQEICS
Chain of Luciferin 4-monooxygenase (Photinus pyralis) (P08659 whole entry, looked up): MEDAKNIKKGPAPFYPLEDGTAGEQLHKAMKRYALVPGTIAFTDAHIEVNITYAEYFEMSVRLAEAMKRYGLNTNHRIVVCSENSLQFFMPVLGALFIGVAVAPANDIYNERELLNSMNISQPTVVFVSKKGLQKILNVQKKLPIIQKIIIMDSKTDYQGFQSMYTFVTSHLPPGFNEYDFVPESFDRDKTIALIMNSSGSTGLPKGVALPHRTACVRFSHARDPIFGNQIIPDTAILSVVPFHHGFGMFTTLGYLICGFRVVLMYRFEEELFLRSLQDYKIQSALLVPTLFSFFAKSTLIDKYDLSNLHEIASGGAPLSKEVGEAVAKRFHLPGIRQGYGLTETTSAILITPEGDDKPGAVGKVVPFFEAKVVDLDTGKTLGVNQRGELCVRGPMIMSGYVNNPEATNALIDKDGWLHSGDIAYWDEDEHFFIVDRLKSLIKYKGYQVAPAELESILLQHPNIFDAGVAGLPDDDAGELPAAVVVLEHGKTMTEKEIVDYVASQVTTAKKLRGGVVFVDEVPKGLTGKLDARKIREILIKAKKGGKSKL
Chain of Thyrotropin receptor (Homo sapiens) (P16473 whole entry, looked up): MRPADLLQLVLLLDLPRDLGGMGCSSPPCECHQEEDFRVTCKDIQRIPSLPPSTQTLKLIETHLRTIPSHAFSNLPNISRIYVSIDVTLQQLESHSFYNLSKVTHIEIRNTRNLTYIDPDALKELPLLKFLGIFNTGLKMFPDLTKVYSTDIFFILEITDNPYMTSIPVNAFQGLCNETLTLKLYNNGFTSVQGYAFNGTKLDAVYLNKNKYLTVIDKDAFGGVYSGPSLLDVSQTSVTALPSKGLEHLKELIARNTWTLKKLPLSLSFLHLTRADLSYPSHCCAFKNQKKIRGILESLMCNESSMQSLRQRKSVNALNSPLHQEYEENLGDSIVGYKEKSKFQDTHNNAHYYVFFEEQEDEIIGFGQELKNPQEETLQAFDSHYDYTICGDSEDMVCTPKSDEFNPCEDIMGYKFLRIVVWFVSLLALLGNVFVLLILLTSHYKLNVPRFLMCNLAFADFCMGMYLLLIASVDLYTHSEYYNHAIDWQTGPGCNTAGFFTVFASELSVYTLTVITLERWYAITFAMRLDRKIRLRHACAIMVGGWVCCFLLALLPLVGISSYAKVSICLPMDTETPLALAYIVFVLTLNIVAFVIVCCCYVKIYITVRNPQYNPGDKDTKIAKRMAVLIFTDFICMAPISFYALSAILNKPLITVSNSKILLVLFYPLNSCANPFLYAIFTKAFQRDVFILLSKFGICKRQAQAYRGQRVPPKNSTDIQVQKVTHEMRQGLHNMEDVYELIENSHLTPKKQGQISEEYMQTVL

Nc1nc(-c2ccc([N+](=O)[O-])cc2)cs1
inactive: [1] | [2] | [3] | [4] | [5] | [6]

C1=CCC2CC=CC2C1 (stereo not drawn)
not listed: [9] | [10]
inactive: all other assays above

COc1ccc(C(=O)NCc2ccc(OCCN(C)C)cc2)cc1OC
inactive: [1] | [2] | [3] | [4] | [8] | [6]

O=C(O)c1cc(Cl)cc(Cl)c1O
not listed: [9] | [10]
inactive: all other assays above

COC(C)(C)OC
not listed: [9] | [10]
inactive: all other assays above

CCCCCCCC/C=C/C(=O)O
inactive: [1] | [2] | [3] | [4]

COc1ccc(-n2nc(C(F)F)cc2-c2ccc(S(C)=O)cc2)cc1 (stereo not drawn)
inactive: [1] | [2] | [3] | [4] | [5]

COC(=O)Nc1nc2ccc(C(=O)C3CC3)cc2[nH]1
inactive: [2] | [3] | [4] | [5]
active: [1] 19.5 µM

CC(CCc1ccc(O)cc1)NCCc1ccc(O)c(O)c1 (stereo not drawn)
not listed: [9] | [10]
inactive: all other assays above

CCCCOC(=O)CCCCC(=O)OCCCC
not listed: [5] | [9] | [10]
inactive: all other assays above

CCOC(=O)c1ccc(NC(=O)CN2CCCCC2)cc1
not listed: [4] | [8] | [10]
inactive: all other assays above

CCN(CC)c1ccc(C(=C2C=CC(=[N+](CC)CC)C=C2)c2ccc(S(=O)(=O)O)cc2S(=O)(=O)[O-])cc1
inactive: [8]
active: [1] 8.94 µM | [2] 24.3 µM | [3] 27.3 µM | [4] 27.3 µM | [7] 8.63 µM

C[C@@H]1C[C@H]2[C@@H]3CCC4=CC(=O)C=C[C@]4(C)[C@@]3(F)[C@@H](O)C[C@]2(C)[C@@]1(O)C(=O)COP(=O)(O)O
inactive: [1] | [2] | [3] | [4] | [5] | [6]

CC1CCC(C(C)CS)CC1S (stereo not drawn)
active: [6] 54.9 µM
not listed: [8] | [9] | [10]
inactive: all other assays above

CC(=O)OCCC(C)CC(C)(C)C (stereo not drawn)
not listed: [9]
inactive: all other assays above

CCCCCCOC(=O)CCCCC
inactive: [1] | [2] | [3] | [4] | [5] | [6]

CC(C)(C)S
inactive: [1] | [2] | [3] | [4] | [7] | [8]

CC(C)COC(=O)c1ccc(O)cc1
inactive: [2] | [3] | [9] | [4] | [6]
active: [1] 44.7 µM

CC(CN(CCN(CC(C)OCCO)CC(C)OCCO)CC(C)OCCO)OCCO (stereo not drawn)
inactive: [1] | [2] | [3] | [4] | [5] | [6]

Cc1oc(=O)oc1COC(=O)[C@@H]1N2C(=O)[C@@H](NC(=O)[C@H](N)c3ccccc3)[C@H]2SC1(C)C
not listed: [6] | [9] | [10]
inactive: all other assays above

O=C(O)CCCc1c[nH]c2ccccc12
not listed: [4] | [9] | [10]
inactive: all other assays above

CCCCCCCCCCCCCOS(=O)(=O)O
inactive: [2] | [3] | [4] | [5]

O=CNNC=O
inactive: [1] | [2] | [3] | [4] | [5] | [6]

CCCCCC
not listed: [1] | [7] | [8]
inactive: all other assays above

CCCCCCCCCCCSCC(=O)O
not listed: [1] | [6]
inactive: all other assays above

CC(C)C(O)C(C)(C)CO (stereo not drawn)
active: [9] 8.91 µM | [7] 1.78 µM
inactive: [1] | [10] | [8] | [5]

Nc1ccc(N=Nc2ccc(N)cc2)cc1
inactive: [9] | [10] | [5]
active: [1] 4.48 µM

Cc1cccc(C)c1NC(=O)c1cc(S(N)(=O)=O)c(Cl)cc1O
inactive: [2] | [3] | [9] | [10] | [5]
